The source of these data is PubChem BioAssay.

By remaining activity is commonly meant the signal under treatment as a percentage of the control signal. As a reminder, the viability is a read-out of living cells in per cent, often relative to untreated cells. One may read the inhibition as the drop in the measured response relative to a control, in per cent.

Assay [1] can be described thus: Wnt pathway potentiators raising nuclear beta-catenin – imaging, WNT3A-conditioned medium, mouse C2C12, NPC library, primary screen (AID 1117326; in the data active means nuclear beta-catenin stimulation mostly above about 4.2%, no sharp cut-off; inactive means mostly below about 10%). The note with it: stronger effect = higher value.
Assay [2] in a line: stimulators of insulin release from INS-1E, primary screen, cell-based, 5 mM glucose, NPC library (AID 1117329;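 active means compound raises insulin release from rat beta cells at 5 mM glucose, no numeric limit stated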). Particulars: rat INS-1E insulin secretion, at 10 µM, stronger effect = higher value.
Assay [3] can be described thus: growth inhibition of GSK3B-pretreated HCT116 cells – cell-based, CellTiter-Glo, 0.2 to 20 µM (AID 1117336;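 active means compounds lowering colon cancer cell viability after pretreatment blocking the GSK3B kinase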). Particulars: HCT116 viability after GSK3B inhibitor, at 20 µM, stronger effect = higher value. In general terms: ATP-based viability assays read luminescence as a measure of living cells.
A short description of assay [4]: inhibition of endothelial tube formation, primary screen, imaging, VEGF stimulated, CD31 staining, tube area, NPC library (AID 1117340;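 active means compound that reduces growth-factor-driven endothelial tube area in a mixed cell culture, no cutoff stated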). The note with it: VEGF-stimulated ADSC/ECFC co-culture, at 10 µM, stronger effect = higher value.
Assay [5] can be described thus: GLP1 release stimulators, primary, NCI-H716, NPC library (AID 1117341;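 active means compound raises GLP1 secretion from the human gut endocrine cells, with no numeric limit stated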). The note with it: NCI-H716 cells, at 10 µM, stronger effect = higher value.
The nature of assay [6]: HCT116 colon cancer cell growth inhibition, primary screen, CellTiter-Glo luminescence, NPC library (AID 1117342;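 active means compounds that lower survival of HCT116 colon cancer cells in the luminescence readout, no numeric limit stated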). The note with it: at 20 µM (top of the series).
Assay [7] can be described thus: reduced SW480 viability measured with CellTiter-Glo, NPC library, primary (AID 1117343;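 active means compounds that lower viability of the colon cancer cells in the luminescence readout, with no numeric limit stated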). Particulars: CellTiter-Glo luminescence; at 20 µM (top of the series).
Assay [8] is described as follows: NPC library primary testing for decreased DLD-1 cell viability via CellTiter-Glo (AID 1117346;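 active means compounds that lower survival of DLD-1 colon cancer cells in the luminescence readout, no cutoff given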). The note with it: DLD-1 viability, CellTiter-Glo luminescence; at 20 µM (top of the series).
The subject of assay [9] is Aerobactin synthetase IucA (Klebsiella pneumoniae, hypervirulent). The assay is described as follows: biochemical IucA inhibition screen of LOPAC library by absorbance (AID 1346212).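 Further: 100% = no compound wells and 0% = no enzyme wells.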 The note with it: IucA enzyme assay, absorbance (OD) readout; stronger effect = lower value;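 tested at 8 µM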.
Assay [10] deals with NAD(+) hydrolase SARM1 (Homo sapiens) (UniProt Q6SZW1). The assay is described as follows: blocking NAD cleavage by SARM1 SAM-TIR – cell lysate, NAD-Glo luminescence (AID 1508614;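 active means compound whose remaining NAD level is above about 45 nM, limit read from the data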). Particulars: SAM-TIR HEK293T lysate NADase, at 1 µM, stronger effect = higher value.
NAD(+) hydrolase SARM1 (Homo sapiens), sequence (Q6SZW1 whole entry, looked up): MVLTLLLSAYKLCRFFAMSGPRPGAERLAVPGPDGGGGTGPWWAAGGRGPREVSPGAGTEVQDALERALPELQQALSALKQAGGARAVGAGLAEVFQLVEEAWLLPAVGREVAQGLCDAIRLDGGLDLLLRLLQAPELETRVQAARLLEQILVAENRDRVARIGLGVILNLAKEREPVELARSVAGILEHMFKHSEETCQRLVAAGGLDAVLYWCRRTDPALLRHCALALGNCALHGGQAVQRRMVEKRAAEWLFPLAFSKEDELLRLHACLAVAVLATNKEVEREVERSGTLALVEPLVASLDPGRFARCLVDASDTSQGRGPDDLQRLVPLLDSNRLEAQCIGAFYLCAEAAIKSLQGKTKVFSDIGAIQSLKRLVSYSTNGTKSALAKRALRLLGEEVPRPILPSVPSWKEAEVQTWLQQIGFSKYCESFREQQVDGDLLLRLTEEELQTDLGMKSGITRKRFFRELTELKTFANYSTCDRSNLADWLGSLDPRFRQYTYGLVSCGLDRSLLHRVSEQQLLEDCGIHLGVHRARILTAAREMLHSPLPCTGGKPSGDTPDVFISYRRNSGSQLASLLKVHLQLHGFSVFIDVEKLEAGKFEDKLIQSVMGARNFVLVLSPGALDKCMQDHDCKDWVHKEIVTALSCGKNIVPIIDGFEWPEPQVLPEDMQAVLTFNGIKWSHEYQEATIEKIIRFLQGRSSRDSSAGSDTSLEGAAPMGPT
A short description of assay [11]: compounds altering circadian rhythm period length – cell-based, LOPAC library, luminescence reporter (AID 2774).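 Further: values are relative to mean of DMSO wells on each plate.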 The note with it: circadian reporter cells, at 7 µM, actives lie on both sides.
A short description of assay [12]: compounds altering viability of human ES cells (AID 493140).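 Further: cells exposed to compounds for four days before counting.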 Particulars: human embryonic stem cell survival screen; stronger effect = higher value.
Assay [13] is described as follows: P. berghei load reduction in hepatocytes – cell-based, HepG2, luciferase luminescence, HepG2 viability, primary screen (AID 624349; in the data active means parasite load remaining mostly below about 12%, no sharp cut-off; inactive means mostly above about 10%;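 further: 100% = mean of DMSO negative control wells on the same plate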). Particulars: P. berghei liver stage in HepG2, luciferase luminescence, concentration not given here; parasite load remaining: stronger effect = lower value; viability: measured here: HepG2 viability without parasites.
The subject of assay [14] is Hepatitis C virus NS3 helicase. The assay is described as follows: blockers of NS3h binding to ssDNA – biochemical, fluorescence polarization, LOPAC1280 library, primary screen (AID 687035; in the data active means inhibition above about 37%). The note with it: Purified HCV NS3 helicase, Cy5-dT15 ssDNA binding fluorescence polarization; stronger effect = higher value; concentration not given here. On the technique in general: Polarisation of emitted light reports the rotation of a fluorescent probe.

The nature of assay [15]: viability loss with induced miR-34 in A549 – imaging, A549 dox-inducible miR-34, nuclei and caspase counts, primary screen (AID 1347080;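 active means compounds whose cell count with miR-34 switched on is under 0.7 times the count with it off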). The note with it: A549 miR-34 inducible, Hoechst nuclei count, 48 h.
Assay [16] is described as follows: MELAS cybrid and Rieske KO viability enhancers – cell-based, MELAS cybrids, Rieske KO mouse fibroblasts, CellTiter-Glo, primary screen (AID 1508586;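 active means mean z-score across replicates of 1.96 or higher in either the MELAS or the Rieske mutant cell line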;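 further: z relative to plate mean and SD of compound and empty wells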). The note with it: low glucose.
A short description of assay [17]: galactose survival enhancers in mitochondrial complex I cybrids – cell-based, galactose medium, ATP luminescence, primary screen (AID 1645843;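 active means z-score of at least 1.8 in each of two replicates, scored against plate mean and spread of sample wells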;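 further: positive z means more ATP and so rescue of galactose-driven cybrid death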). Particulars: complex I mutant cybrid cells, 72 h, stronger effect = higher value.
Setting [18] is: measured here: relative caspase fold change +Dox/-Dox.
[19] abbreviates: measured here: total cells with miR-34 induction, stronger effect = lower value.
Where [20] appears, read: measured here: total cells without miR-34 induction.
The mark [21] stands for this setting: MELAS cybrid survival, CellTiter-Glo 48 h, stronger effect = higher value.
Setting [22] is: Rieske KO mouse fibroblast survival, CellTiter-Glo 72 h.

Molecules are shown by their SMILES. Several values for one entry are separate records, joined by “and”; a condition that tells them apart may be missing. Identical values can stand only once. Activity calls are given as the source filed them. Unless noted, how the calls were made is not given here.

`C[N+]1(C)[C@@H]2CC[C@H]1CC(OC(=O)C(CO)c1ccccc1)C2` (stereo not given in full): the nuclear beta-catenin stimulation in assay [1] (at 10 µM) was 0.5% (inactive); in assay [1] (stimulation, at 2 µM) it was -0.7%. For the same compound, the insulin secretion stimulation in assay [2] is 3.3% (inactive). For the same compound, the viability decrease in [3] was -5.8% (inactive). Also, the tube area decrease in [4] is -7.8% (inactive). Besides, in assay [5], the GLP1 secretion stimulation is 2.8% (inactive). Besides, the inhibition of viability in [6] was 12.1% (inactive). In addition, the viability decrease (inhibition) is -13.2% (inactive) in assay [7] and 13.1% (inactive) in assay [8]. Moreover, the remaining activity in assay [9] was 93.2% (inactive). The remaining NAD in [10] was 10 nM (inactive).
`CC(=O)[C@H]1CC[C@H]2[C@@H]3CC[C@H]4C[C@H](O)CC[C@]4(C)[C@H]3C(=O)C[C@]12C`: the period change in assay [11] was -0.1 h (inactive). Also, in assay [12], the survival is 20.1 (inactive). Also, the parasite load remaining in [13] was 70.8% (inactive). The viability in assay [13] is 72.4%. The inhibition in assay [14] is -1% (inactive). The nuclear beta-catenin stimulation in assay [1] (at 10 µM) is 0.5% (inactive); in assay [1] (stimulation, at 2 µM) it was -0.7%. Moreover, in assay [2], the insulin secretion stimulation is 3.1% (inactive). Also, in [3], the viability decrease was 28% (inactive). Besides, in assay [4], the tube area decrease is -23.1% (inactive). In addition, in assay [5], the GLP1 secretion stimulation is -1.7% (inactive). Besides, the inhibition of viability in assay [6] was 41.1% (inactive). The viability decrease (inhibition) was 67.8% (active) in assay [7] and 19.9% (inactive) in [8]. The remaining activity in assay [9] is 112% (inactive). Further, the fold change in assay [15] (stronger effect = lower value) is 1.12 (inactive) and 0.844 (inactive); in assay [15] (setting [18]) it was 0.8 and 0.773. Moreover, the cell count is 11000 and 8700 in assay [15] (setting [19]); 9770 and 10300 in assay [15] (setting [20]). The results for the z-score in assay [16] (setting [21]), in assay [16] (setting [22]) and in assay [17] were 0.566 (inactive), 0.0524 and -0.315 (inactive), respectively.
With `N#CC(C#N)=Cc1ccc(O)c(O)c1`, the period change in assay [11] was -0.18 h (inactive). For the same compound, the survival in assay [12] was 57.1 (inactive). The inhibition in assay [14] was 0% (inactive). The nuclear beta-catenin stimulation in assay [1] (at 10 µM) was 3.9% (inactive); in assay [1] (stimulation, at 2 µM) it was 3.3%. In addition, the insulin secretion stimulation in [2] is 0.65% (inactive). Also, the viability decrease in assay [3] was 86.7% (active). In assay [4], the tube area decrease was 17.4% (inactive). In [5], the GLP1 secretion stimulation is -2.9% (inactive). In addition, the inhibition of viability in assay [6] is 55.1% (active). The viability decrease (inhibition) in [7] was 62.8% (active); in assay [8], 48.5% (inactive). Further, in [9], the remaining activity is 120% (inactive). The fold change in assay [15] (stronger effect = lower value) was 1.02 (inactive) and 0.942 (inactive) and 0.96 (inactive); in assay [15] (setting [18]), 1.77 and 0.329 and 1.5. For the same compound, the cell count was 8900 and 8210 and 9690 in [15] (setting [19]); 8760 and 8720 and 10100 in assay [15] (setting [20]). The z-score was -0.508 (inactive) in [16] (setting [21]); -0.257 in assay [16] (setting [22]); -0.735 (inactive) and -0.66 (inactive) in assay [17].
For `CCCCC/C=C\C/C=C\C/C=C\C/C=C\CCCC(=O)NCC(=O)O`, the period change in assay [11] was 0.15 h (inactive). Besides, the survival in [12] was 96.8 (inactive). Moreover, in assay [14], the inhibition is -1% (inactive). In addition, the nuclear beta-catenin stimulation in assay [1] (at 10 µM) was 0.8% (inactive); in assay [1] (stimulation, at 2 µM), 0.6%. In [2], the insulin secretion stimulation was 2.2% (inactive). The viability decrease in [3] was 104% (active). For the same compound, the tube area decrease in assay [4] is -12.4% (inactive). In addition, in [5], the GLP1 secretion stimulation was 5% (inactive). Moreover, the inhibition of viability in assay [6] was 103% (active). Also, the figures for the viability decrease (inhibition) in [7] and in [8] were 145% (active) and 105% (active), respectively. Besides, the remaining activity in assay [9] was 101% (inactive). Also, the fold change in assay [15] (stronger effect = lower value) was 0.935 (inactive) and 1.01 (inactive); in assay [15] (setting [18]), 1.02. Besides, the cell count is 5930 and 5790 in assay [15] (setting [19]); 6340 and 5700 in assay [15] (setting [20]).
For `CN1[C@@H]2CC[C@H]1CC(OC(=O)c1cc(Cl)cc(Cl)c1)C2` (stereo not given in full), the nuclear beta-catenin stimulation in assay [1] (at 10 µM) was 5.5% (inactive); in assay [1] (stimulation, at 2 µM) it was 3.7%. Further, the insulin secretion stimulation in assay [2] was 14.4% (inactive). Moreover, the viability decrease in assay [3] was 59.7% (active). Moreover, the tube area decrease in [4] is 2.2% (inactive). Also, the GLP1 secretion stimulation in [5] was 13.6% (inactive). In assay [6], the inhibition of viability is 87.1% (active). Also, the viability decrease (inhibition) was 63.5% (active) in assay [7] and 85.1% (active) in assay [8]. The remaining activity in assay [9] was 96.1% (inactive).
